Sfp PPTase inh – blocks B. subtilis Sfp PPTase activity; Q9F4F7; Biochemical Sfp PPTase activity, qHTS; 310,000 tested, 3.5% active; Potency, µM, without a hit: largest response in the series, negative = inhibition, actives largely listed as inhibitors;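 also: the enzyme is Sfp with the accession as filed and its product quenches rhodamine fluorescence; potency is read from the fitted curve at half-maximal effect; 0% = enzyme reaction without inhibitor and -100% = no enzyme wells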
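Fluorescence-quenching assay: 15 nM Sfp-PPTase preincubated 15 min at room temperature with compound, then 5 uM rhodamine-CoA and 12.5 uM BHQ-2-labelled YbbR peptide added. Fluorescence (ex 525/em 598 nm) read at start and after 30 min; difference gives rate.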
Tau FP inhib – inhibitors of human tau fibril formation | P10636 | K18 P301L tau heparin fibrillization, Alexa594 FP, 6 h | Potency, µM (titrated, usually from 57.7 µM), without a hit: top-dose activity, negative = inhibition, usual class: inhibitors | 280,000 tested, 0.39% active | AID 1468; also: potency is read from the fitted curve at half-maximal effect; nearly all actives have a fitted effect of over 55% in size
Target sequence (P10636 561-689 P618L limits assumed): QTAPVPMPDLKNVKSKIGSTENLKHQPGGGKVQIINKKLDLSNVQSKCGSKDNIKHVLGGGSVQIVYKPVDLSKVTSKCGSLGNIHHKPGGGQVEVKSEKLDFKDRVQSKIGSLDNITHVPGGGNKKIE
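Heparin (20 uM) drove fibril formation of recombinant tau K18 P301L, 15 uM unlabeled with 0.24 uM Alexa 594 label, for 6 hr at 37 C in 100 mM sodium acetate pH 7. Fluorescence polarization (555/632 nm) read 1 hr after 30 uM ThT.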
Tau fluor cs – counter-screen for tau fibril formation inhibitors; 280,000 tested, 0.93% active; tau K18 P301L Alexa594 fluorescence, heparin fibrillization; Potency, µM (series often up to 57.7 µM), without a hit: at the highest dose activity change, negative = decrease; AID 1463; also: potency is read from the fitted curve at half-maximal effect; nearly all actives have a fitted effect of over 55% in size
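Human K18 P301L tau (15 uM unlabeled plus 0.24 uM Alexa 594-labeled, final) in 100 mM sodium acetate pH 7 was mixed with compound and 20 uM heparin and incubated 6 hr at 37 C.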
G9a block – blocks human histone lysine methyltransferase G9a; Q96KQ7; G9a H3K9 monomethylation, AlphaScreen, 2 h; Potency, µM (highest dose often 102 µM), inactives show at the top dose activity, negative = inhibition, usual class: inhibitors; 350,000 tested, 8.8% active; AID 504332; also: potency is read from the fitted curve at half-maximal effect; nearly all actives have a fitted effect of over 75% in size
Target sequence (Q96KQ7 913-1193 limits assumed): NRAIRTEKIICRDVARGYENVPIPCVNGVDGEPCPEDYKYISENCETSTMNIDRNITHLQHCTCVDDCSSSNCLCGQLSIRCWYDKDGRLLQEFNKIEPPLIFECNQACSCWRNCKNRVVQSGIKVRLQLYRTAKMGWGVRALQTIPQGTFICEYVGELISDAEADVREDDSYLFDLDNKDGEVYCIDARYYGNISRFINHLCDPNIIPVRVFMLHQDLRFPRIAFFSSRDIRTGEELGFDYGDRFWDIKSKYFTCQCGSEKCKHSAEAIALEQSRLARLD
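Step 1: enzyme (final 20 nM) with compound, 15 min RT. Step 2: substrate peptide 500 nM and SAM 20 uM, 2 h RT. Step 3: anti-H3K9me1 antibody and AlphaScreen beads, 10 min, then plate read.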
Tau ThT inhib – tau fibrillization inhibition (ThT binding) | P10636 | 270,000 tested, 2.1% active | recombinant tau K18 P301L, heparin-induced fibrillization, ThT fluorescence | Potency, µM (top dose mostly 57.4 µM), for inactives: at the top dose activity, negative = inhibition, usual class: inhibitors | AID 1460; also: potency is read from the fitted curve at half-maximal effect; nearly all actives have a fitted effect of over 55% in size
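ThT emission at 510 nm, taken 1 hr after adding 30 uM dye, quantifies aggregates formed when 20 uM heparin acts on human tau K18 P301L for 6 hr at 37 C.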
Coupling enz – inhibits coupling enzyme system, counter-screen for aldolase hits. activity change, negative = inhibition, % at 58.2 µM, hits read low. coupling enzyme system counterscreen, AmpLite Red fluorescence. AID 2472. 290,000 tested, 0.67% active; in the data active = activity change below about -30%
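Counterscreen of the coupled detection system alone, without aldolase: glyceraldehyde-3-phosphate coupling enzymes plus AmpLite Red readout. Compounds at 57.5 uM final, 10 min RT preincubation, 20 min RT reaction, fluorescence 525/598 nm.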
The depositor's hits bear a star; [ ] = dose if it differs, or a comment. Compounds with a hit are over-represented: about 11% of the library has one in this group of screens. Unless noted, calls follow the shape of the dose curve; as a rule, active = well fitted curve in the direction sought with a large enough effect; inconclusive = small, poorly fitted or top-dose-only effect, or another doubt; inactive = no such curve, though single readings can be large; an effect the other way counts as inactive or inconclusive. Unless noted, % is scaled to controls: 0 for no effect and ±100 for the full control effect.

How did COC(=O)c1ccc(OC(=O)c2ccccn2)cc1 do in these assays?
Sfp PPTase inh: 56µM*; Tau FP inhib: 0%; Tau fluor cs: -11%; G9a block: -7%[2.33 µM]; Tau ThT inhib: inconclusive; Coupling enz: 2

Results for Cc1cn([C@H](C(=O)NCCCCCCCCCCC(=O)N2CCN(C(=O)OC(C)(C)C)CC2)[C@@H](C)O)nn1 ?
G9a block: -2%[2.33 µM]

What do the screens show for `COc1ccc(C(CCN)Cc2ccccc2)cc1` (centres undefined)?
Sfp PPTase inh: 9%; Tau FP inhib: 3%; Tau fluor cs: 4%; G9a block: 40%; Tau ThT inhib: -2%; Coupling enz: 3

What do the screens show for `CCCN(C(=O)CCc1nc(-c2ccc(OC)cc2)no1)c1ccccc1F`?
Tau FP inhib: 6%; Tau fluor cs: -20%; G9a block: 29%[59 µM]; Tau ThT inhib: inconclusive

What do the screens show for `COc1cccc(CSc2nc3ccccc3c3nc(CCn4c(C)nc5ccccc54)nn23)c1`?
Tau FP inhib: 2%; Tau fluor cs: 18%; G9a block: -28%[59 µM]; Tau ThT inhib: 3%

Results for O=C1c2cccnc2-c2ncccc21 ?
Sfp PPTase inh: -3%; Tau FP inhib: -4%; Tau fluor cs: 3%; Tau ThT inhib: 1%; Coupling enz: -1

What do the screens show for `O=C(CCN1C(=O)c2ccccc2Sc2ncccc21)Nc1ccc(F)cc1F`?
Tau FP inhib: -3%; Tau fluor cs: -2%; G9a block: -12%[59 µM]; Tau ThT inhib: 2%

What do the screens show for `COc1cccc2c(=S)c(CCC(C)=O)c(C)[nH]c12`?
Sfp PPTase inh: -3%; Tau FP inhib: 3%; Tau fluor cs: 3%; G9a block: 1.6µM*; Tau ThT inhib: 8%; Coupling enz: -1

How did Cc1cc(CNC(=O)[C@]2(C(F)(F)F)C[C@H](CCC3CCCCC3)CCCO2)nn1C do in these assays?
Sfp PPTase inh: -6%; Coupling enz: 0

How did COc1ccc(C(=O)NC(Cc2c[nH]c3ccccc23)C(=O)O)cc1 (centres undefined) do in these assays?
Sfp PPTase inh: 12%; G9a block: 14%; Coupling enz: 6

Results for Cc1cccc(Cn2c(C(=O)OC(C)C)cc3c2ccn3C)c1 ?
Sfp PPTase inh: -16%; Tau FP inhib: inconclusive; Tau fluor cs: inconclusive; G9a block: inconclusive; Tau ThT inhib: 35µM*; Coupling enz: -32*

What do the screens show for `O=S(=O)(c1ccc(NC(=S)NCc2ccncc2)cc1)N1CCCCC1`?
Sfp PPTase inh: -3%; Tau FP inhib: inconclusive; Tau fluor cs: -23%; Tau ThT inhib: 10%; Coupling enz: 1

What do the screens show for `CCN1CCN(c2cc(N3CCN(C(=O)c4ccco4)CC3)c3c4c(onc24)-c2ccccc2C3=O)CC1`?
Sfp PPTase inh: 50µM*; G9a block: 18µM*; Coupling enz: -30*

What do the screens show for `COc1ccccc1CNC(=O)CCCn1nc(C)c2sc3ccccc3c2c1=O`?
Tau FP inhib: inconclusive; Tau fluor cs: -8%; G9a block: -26%[59 µM]; Tau ThT inhib: -12%

Results for CCOC(=O)C1=C(CSc2nc(-c3ccncc3)ccc2C#N)OC(N)=C(C#N)C1c1cccnc1 (centres undefined) ?
Sfp PPTase inh: 79µM*; Tau FP inhib: 4%; Tau fluor cs: 4%; G9a block: 35µM*; Tau ThT inhib: 1%; Coupling enz: 2

How did CC(C)n1nnnc1SCC(=O)c1ccc2c(c1)OCCO2 do in these assays?
Sfp PPTase inh: -3%; Tau FP inhib: -5%; Tau fluor cs: -3%; G9a block: -8%; Tau ThT inhib: -5%; Coupling enz: 0

How did Cc1cc(C)n2cc(CSCC(=O)O)nc2n1 do in these assays?
Sfp PPTase inh: -30%; Tau FP inhib: 2%; Tau fluor cs: -3%; G9a block: 45µM*; Tau ThT inhib: -8%; Coupling enz: 2

What do the screens show for `Cc1ccc(CNC(=O)CCCN2C(=O)c3cccnc3Oc3ccc(Cl)cc32)cc1`?
Tau FP inhib: 3%; Tau fluor cs: -2%; G9a block: -31%[59 µM]; Tau ThT inhib: 2%

How did COc1ccc(NC(=O)CCc2nnc3ccc(N4CCC(C)CC4)nn23)cc1OC do in these assays?
Sfp PPTase inh: 8%; G9a block: -7%

Results for CC(C)N1C(=O)/C(=C\c2nc3ccccc3c(=O)[nH]2)c2ccccc21 ?
Sfp PPTase inh: -14%; Tau FP inhib: 15%; Tau fluor cs: inconclusive; G9a block: 25µM*; Tau ThT inhib: 28µM*; Coupling enz: 3

How did COc1ccc(NC(=O)CSc2nnc(Cc3cccn3C)n2CCc2ccccc2)cc1OC do in these assays?
Sfp PPTase inh: 3%; Tau FP inhib: -1%; Tau fluor cs: -22%; G9a block: 40µM*; Tau ThT inhib: inconclusive; Coupling enz: -2

Results for O=[N+]([O-])c1cc2oc3c(c2c(C=NCc2ccncc2)c1O)CCCC3 ?
Sfp PPTase inh: inconclusive; Tau FP inhib: inconclusive; Tau fluor cs: inconclusive; G9a block: inconclusive; Tau ThT inhib: 10µM*; Coupling enz: -32*

Results for CCOc1ccc(N2C(=O)C3Sc4[nH]c(=O)sc4C(/C=C/c4ccccc4)C3C2=O)cc1 (centres undefined) ?
Sfp PPTase inh: -25%; Tau FP inhib: -16%; Tau fluor cs: inconclusive; G9a block: 11µM*; Tau ThT inhib: 14µM*; Coupling enz: -1

Results for O=C(CSc1nc2ccccc2[nH]1)N1CCCCC1 ?
Sfp PPTase inh: 4%; Tau FP inhib: 3%; Tau fluor cs: 8%; G9a block: -34%[12.7 µM]; Tau ThT inhib: -5%; Coupling enz: 0

Results for COc1cccc(O)c1CN1CCC(C(=O)Nc2ccc(-c3cccc(C)c3)cc2)CC1 ?
Sfp PPTase inh: 79µM*; G9a block: -8%; Coupling enz: -1

Results for COC(=O)c1scc(C)c1NC(=O)/C=C/C(=O)O ?
Sfp PPTase inh: 13µM*; Tau FP inhib: 3%; Tau fluor cs: -11%; G9a block: 1.8µM*; Tau ThT inhib: inconclusive; Coupling enz: 2

What do the screens show for `Oc1cccc(C=NCc2ccccc2)c1O`?
Sfp PPTase inh: inconclusive; Tau FP inhib: inconclusive; Tau fluor cs: inconclusive; G9a block: inconclusive; Tau ThT inhib: 7.9µM*; Coupling enz: -37*

What do the screens show for `Cc1cc(=O)[nH]c(SCC(=O)c2ccc3c(c2)NC(=O)CO3)n1`?
Sfp PPTase inh: 2%; Tau FP inhib: -10%; Tau fluor cs: -2%; G9a block: -39%[59 µM]; Tau ThT inhib: -14%; Coupling enz: 4

High-throughput results (PubChem BioAssay)
